# Results published in PubChem BioAssay (NCATS).
# Results filed as inconclusive are left out. Entries that show only a call come without a potency. A number with no mark means an inactive call. The source made the active and inactive calls. The call rests on the fitted dose curve; in most records, active means well fitted curve in the direction sought with a large enough effect; inconclusive means small, poorly fitted or top-dose-only effect, or another doubt; inactive means no such curve, though single readings can be large; an effect the other way counts as inactive or inconclusive.
# Experiments:
# [1] = qHTS of pediatric cancer cell lines to identify multiple opportunities for drug repurposing: Primary screen for Rh30 cells (AID 1347107); further: series mostly up to about 46 µM; nearly all actives have a fitted effect of over 75% in size
# In short: (§1)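 Cells (500-1,000/well) rested 5 h, then received compounds for 48 h; metabolically active cells were measured by CellTiter-Glo luminescence. Final concentrations spanned up to 46 µM (MIPE, 11-point) or 0.59 nM-46 µM (NPC, 8-point) in primary screens, 11-point in follow-ups.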
# [2] = qHTS of pediatric cancer cell lines to identify multiple opportunities for drug repurposing: Primary screen for Rh41 cells (AID 1347108);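 further: series mostly up to about 46 µM; luminescence drop marks cytotoxic hits; nearly all actives have a fitted effect of over 70% in size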
# In short: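 Primary screen of approved and investigational compounds on cells in growth media at 37 degrees C, 5% CO2. MIPE set at 11-point and NPC set at 8-point dilutions; viability scored by ATP-based luminescence at 48 hours.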
# [3] = qHTS of pediatric cancer cell lines to identify multiple opportunities for drug repurposing: Confirmatory screen for BT-12 cells (AID 1347112); further: nearly all actives have a fitted effect of over 55% in size
# In short: as §1
# [4] = qHTS of pediatric cancer cell lines to identify multiple opportunities for drug repurposing: Confirmatory screen for LAN-5 cells (AID 1347113); further: nearly all actives have a fitted effect of over 65% in size
# In short: as §1
# [5] = qHTS of pediatric cancer cell lines to identify multiple opportunities for drug repurposing: Confirmatory screen for DAOY cells (AID 1347114); further: nearly all actives have a fitted effect of over 65% in size
# In short: (§2)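 Viability measured as metabolically active cells via CellTiter-Glo luminescence following 48 hours of compound exposure, 11-point dilutions in confirmatory testing. 500-1,000 cells/well plated 5 hours before dosing; controls were DMSO and 2.3 µM bortezomib.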
# [6] = qHTS of pediatric cancer cell lines to identify multiple opportunities for drug repurposing: Confirmatory screen for NB-EBc1 cells (AID 1347115);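 further: cells exposed to compound for 48 h before the viability read; nearly all actives have a fitted effect of over 45% in size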
# In short: as §1
# [7] = qHTS of pediatric cancer cell lines to identify multiple opportunities for drug repurposing: Confirmatory screen for SJ-GBM2 cells (AID 1347116); further: nearly all actives have a fitted effect of over 60% in size
# In short: as §2
# [8] = qHTS of pediatric cancer cell lines to identify multiple opportunities for drug repurposing: Confirmatory screen for TC32 cells (AID 1347118);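 further: cells exposed to compound for 48 h before the read; nearly all actives have a fitted effect of over 65% in size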; further: potency means the concentration at half of the fitted maximal effect
# In short: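 qHTS, TC32, 48 h drug treatment, CellTiter-Glo luminescence as a proxy for metabolically active cells; primary top concentration 46 µM (MIPE 11-pt, NPC 8-pt); confirmatory 11-pt.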
# [9] = qHTS of pediatric cancer cell lines to identify multiple opportunities for drug repurposing: Confirmatory screen for MG 63 (6-TG R) cells (AID 1347119); further: nearly all actives have a fitted effect of over 55% in size
# In short: as §1
# [10] = qHTS of pediatric cancer cell lines to identify multiple opportunities for drug repurposing: Confirmatory screen for Rh41 cells (AID 1347123); further: nearly all actives have a fitted effect of over 60% in size; further: potency means the concentration at half of the fitted maximal effect
# In short: as §1
# [11] = qHTS of pediatric cancer cell lines to identify multiple opportunities for drug repurposing: Confirmatory screen for RD cells (AID 1347124);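 further: cells exposed to compound for 48 h before viability readout; nearly all actives have a fitted effect of over 65% in size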
# In short: as §1
# [12] = qHTS of pediatric cancer cell lines to identify multiple opportunities for drug repurposing: Confirmatory screen for Rh18 cells (AID 1347125); further: nearly all actives have a fitted effect of over 55% in size
# In short: as §1
# [13] = qHTS of pediatric cancer cell lines to identify multiple opportunities for drug repurposing: Confirmatory screen for Rh30 cells (AID 1347126); further: nearly all actives have a fitted effect of over 55% in size
# In short: as §1
# [14] = qHTS of pediatric cancer cell lines to identify multiple opportunities for drug repurposing: Confirmatory screen for A673 cells (AID 1347110); further: potency means the concentration at half of the fitted maximal effect
# In short: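 Viability was read as ATP luminescence (CellTiter-Glo) after 48 h of compound exposure at 37 C in A673 cells seeded at 500-1,000/well. Titrations reached 46 uM final, with 11 points in the confirmatory screen. Concentration-response curves were fitted directly.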
# [15] = qHTS of pediatric cancer cell lines to identify multiple opportunities for drug repurposing: Confirmatory screen for BT-37 cells (AID 1347117); further: nearly all actives have a fitted effect of over 55% in size
# In short: as §1
# [16] = qHTS of pediatric cancer cell lines to identify multiple opportunities for drug repurposing: Confirmatory screen for OHS-50 cells (AID 1347128)
# In short: as §1
# [17] = qHTS of pediatric cancer cell lines to identify multiple opportunities for drug repurposing: Confirmatory screen for SK-N-MC cells (AID 1347111);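 further: potency means the concentration at half of the fitted maximal effect; cells exposed to compound for 48 h before the readout; nearly all actives have a fitted effect of over 70% in size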
# In short: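 Seed 500-1,000 cells/well; rest 5 h at 37 degrees C. Pin-transfer compounds, 11-point titration. Incubate 48 h. Add CellTiter-Glo, 15 min RT, read luminescence.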
compound,measurement,setting,value
COc1ccc(C2C(=O)c3ccccc3C2=O)cc1,Potency,[1],inactive
same,Potency,[2],inactive
NCCc1ccn[nH]1,Potency,[1],inactive
same,Potency,[2],inactive
CCOC(=O)c1cccc(N)c1,Potency,[1],inactive
same,Potency,[2],inactive
OC[C@@H](O)[C@@H](O[C@@H]1O[C@H](CO)[C@H](O)[C@H](O)[C@H]1O)[C@H](O)[C@@H](O)CO,Potency,[1],inactive
same,Potency,[2],inactive
O=C(O)CCCCC(=O)O,Potency,[1],inactive
same,Potency,[2],inactive
CC(C)(C)NC(=O)[C@@H]1CN(Cc2cccnc2)CCN1C[C@@H](O)C[C@@H](Cc1ccccc1)C(=O)N[C@H]1c2ccccc2C[C@H]1O,Potency,[1],inactive
same,Potency,[2],inactive
C/C=C/c1ccc(OC)cc1,Potency,[1],inactive
same,Potency,[2],inactive
CN1CCC(=C2c3ccccc3Sc3ccccc32)CC1,Potency,[1],inactive
same,Potency,[2],inactive
Cc1c(C(N)=O)cc([N+](=O)[O-])cc1[N+](=O)[O-],Potency,[1],inactive
same,Potency,[2],inactive
CCCC(=O)Nc1ccc(OCC(O)CNC(C)C)c(C(C)=O)c1 (stereo not given),Potency,[1],inactive
same,Potency,[2],inactive
Cc1cc(=O)n(-c2ccccc2)n1C,Potency,[1],inactive
same,Potency,[2],inactive
O=C(COc1ccc(Cl)cc1)N1CCN(Cc2ccc3c(c2)OCO3)CC1,Potency,[1],inactive
same,Potency,[2],inactive
CC(C)N=C(N)/N=C(\N)Nc1ccc(Cl)cc1,Potency,[1],inactive
same,Potency,[2],inactive
Nc1ccc(C(=O)O)cc1,Potency,[1],inactive
same,Potency,[2],inactive
CC(=O)Oc1ccc(C(=C2CCCCC2)c2ccc(OC(C)=O)cc2)cc1,Potency,[1],inactive
same,Potency,[2],inactive
O=C1OC2(c3ccc(O)cc3Oc3cc(O)ccc32)c2ccccc21,Potency,[1],inactive
same,Potency,[2],inactive
Cc1c(F)c(N2CCNC(C)C2)cc2c1c(=O)c(C(=O)O)cn2C1CC1 (stereo not given),Potency,[1],inactive
same,Potency,[2],inactive
CCCCc1nc(Cl)c(CO)n1Cc1ccc(-c2ccccc2-c2nn[nH]n2)cc1,Potency,[1],inactive
same,Potency,[2],inactive
CC1(C)O[C@@H]2C[C@H]3[C@@H]4C[C@H](F)C5=CC(=O)C=C[C@]5(C)[C@H]4[C@@H](O)C[C@]3(C)[C@]2(C(=O)CO)O1,Potency,[1],inactive
same,Potency,[2],inactive
Cc1cc2c(cc1CC(=O)c1sccc1S(=O)(=O)Nc1onc(C)c1Cl)OCO2,Potency,[1],inactive
same,Potency,[2],inactive
OC[C@H]1O[C@H](O[C@]2(CCl)O[C@H](CCl)[C@@H](O)[C@@H]2O)[C@H](O)[C@@H](O)[C@H]1Cl,Potency,[1],inactive
same,Potency,[2],inactive
CCn1cc(C(=O)O)c(=O)c2cnc(N3CCCC3)nc21,"activity change, negative = cytotoxic",[1],8.92% [at 9.22 µM]
same,"activity change, negative = cytotoxic",[2],12.6% [at 9.22 µM]
C[C@@H](CN(C)C)CN1c2ccccc2Sc2ccccc21,Potency,[1],inactive
same,Potency,[2],inactive
C/C=C(/C(=C/C)c1ccc(O)cc1)c1ccc(O)cc1,Potency,[1],inactive
same,Potency,[2],inactive
CCOC(=O)n1ccn(C)c1=S,Potency,[1],inactive
same,Potency,[2],inactive
C[C@H]1[C@H](NC(=O)/C(=N/OC(C)(C)C(=O)O)c2csc(N)n2)C(=O)N1S(=O)(=O)O (stereo in doubt),Potency,[1],inactive
same,Potency,[2],inactive
CN1CCN(C(c2ccccc2)c2ccccc2)CC1,Potency,[1],inactive
same,Potency,[2],inactive
COc1cc(OC)cc(OC)c1,Potency,[1],inactive
same,Potency,[2],inactive
CC(C)(Oc1ccc(Cl)cc1)C(=O)O,Potency,[1],inactive
same,Potency,[2],inactive
Cc1ncc(CSSCc2cnc(C)c(O)c2CO)c(CO)c1O,Potency,[1],inactive
same,Potency,[2],inactive
COc1cc(/C=C/C(=O)O[C@H]2CC[C@]34C[C@]35CC[C@]3(C)[C@@H]([C@H](C)CCC=C(C)C)CC[C@@]3(C)[C@@H]5CC[C@H]4C2(C)C)ccc1O,Potency,[1],inactive
same,Potency,[2],inactive
Cc1onc(-c2c(Cl)cccc2Cl)c1C(=O)N[C@@H]1C(=O)N2[C@@H]1SC(C)(C)[C@@H]2C(=O)O,Potency,[1],inactive
same,Potency,[2],inactive
O=C(Nc1ccc(Cl)c(Cl)c1)C1CC1,Potency,[1],inactive
same,Potency,[2],inactive
CCN(CCCc1ccccc1)CCCc1ccccc1,Potency,[1],inactive
same,Potency,[2],inactive
CCCCOc1ccc(OCCCN2CCOCC2)cc1,Potency,[1],inactive
same,Potency,[2],inactive
CCCCCCc1ccc(O)cc1O,Potency,[1],inactive
same,Potency,[2],inactive
CC(=O)OCC(=O)[C@@]12OC(C)(C)O[C@@H]1C[C@H]1[C@@H]3C[C@H](F)C4=CC(=O)C=C[C@]4(C)[C@@]3(F)[C@@H](O)C[C@@]12C,Potency,[1],inactive
same,Potency,[2],inactive
same,Potency,[3],inactive
same,Potency,[4],inactive
same,Potency,[5],inactive
same,Potency,[6],inactive
same,Potency,[7],inactive
same,Potency,[8],inactive
same,Potency,[9],inactive
same,Potency,[10],inactive
same,Potency,[11],inactive
same,Potency,[12],inactive
same,Potency,[13],inactive
C[C@@H]1C[C@H]2[C@@H]3CCC4=CC(=O)C=C[C@]4(C)[C@@]3(F)[C@@H](O)C[C@]2(C)[C@H]1C(=O)CO,Potency,[1],inactive
same,Potency,[2],inactive
same,Potency,[14],inactive
same,Potency,[3],inactive
same,Potency,[4],inactive
same,Potency,[5],inactive
same,Potency,[6],inactive
same,Potency,[7],inactive
same,Potency,[15],inactive
same,Potency,[8],inactive
same,Potency,[11],inactive
same,Potency,[12],inactive
same,Potency,[13],inactive
same,Potency,[16],inactive
C#C[C@]1(O)CC[C@H]2[C@@H]3CCc4cc(OC5CCCC5)ccc4[C@H]3CC[C@@]21C,Potency,[1],inactive
same,Potency,[2],inactive
CC(C)(C(=O)c1cccnc1)c1cccnc1,Potency,[1],inactive
same,Potency,[2],inactive
same,Potency,[14],0.369 µM (active)
same,Potency,[17],2.93 µM (active)
same,Potency,[3],inactive
same,Potency,[5],inactive
same,Potency,[6],inactive
same,Potency,[8],3.29 µM (active)
same,Potency,[9],inactive
same,Potency,[10],inactive
same,Potency,[11],inactive
same,Potency,[12],inactive
same,Potency,[13],inactive
same,Potency,[16],inactive
Cc1nc2n(c(=O)c1CCN1CCC(c3noc4cc(F)ccc34)CC1)CCC[C@H]2O,Potency,[1],inactive
same,Potency,[2],inactive
O=C(CCCN1CCC(O)(c2ccc(Br)cc2)CC1)c1ccc(F)cc1,Potency,[1],inactive
same,Potency,[2],inactive
same,Potency,[17],2.61 µM (active)
same,Potency,[3],inactive
same,Potency,[6],inactive
same,Potency,[7],inactive
same,Potency,[8],2.61 µM (active)
same,Potency,[9],inactive
same,Potency,[10],18.5 µM (active)
same,Potency,[12],inactive
COc1c2occc2c(OC)c2c(=O)cc(C)oc12,Potency,[1],inactive
same,Potency,[2],inactive
CC(=O)Oc1ccc2c(c1)CC[C@@H]1[C@@H]2CC[C@]2(C)[C@@H](O)CC[C@@H]12,Potency,[1],inactive
same,Potency,[2],inactive
same,Potency,[17],6.57 µM (active)
same,Potency,[3],inactive
same,Potency,[7],inactive
same,Potency,[8],6.57 µM (active)
same,Potency,[10],inactive
same,Potency,[11],inactive
same,Potency,[12],inactive
same,Potency,[13],inactive
same,Potency,[16],inactive
